# “And” between values parts separate entries of the source, which are not always exact repeats. Identical values can stand only once. Records with an inconclusive call do not appear. Where a call stands in place of a potency, no number is given. Where a structure was tested more than once in an assay, its records may differ in their call. The source made the active and inactive calls. Unless noted, calls follow the shape of the full dose curve.
# Legend:
# [1] = Nuclear factor erythroid 2-related factor 2/antioxidant responsive element (Nrf2/ARE) small molecule agonists: qHTS cell viability counter screen in human keratinocytes (AID 1919968; active = well fitted cell-killing curve with a large enough effect in the repeat runs; also: nearly all actives have a fitted effect of over 55% in size; also: potency is read from the fitted curve at half-maximal effect)
# Method in brief: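 Fluorescence read-out from CellTiter-Fluor after 1 h at 37 C. Wells held HaCaT-derived ARE-luciferase reporter cells (1,500/well) treated 23 h with DMSO-dissolved compounds. Run in the same wells as the luciferase agonist read.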
# [2] = Nuclear factor erythroid 2-related factor 2/antioxidant responsive element (Nrf2/ARE) small molecule agonists: luciferase reporter gene qHTS assay in human keratinocytes (AID 1919969); also: nearly all actives have a fitted effect of over 35% in size; also: potency is read from the fitted curve at half-maximal effect
# [3] = molecular target: Gonadotropin-releasing hormone receptor (Homo sapiens) (UniProt P30968); assay: Human gonadotropin-releasing hormone receptor (GnRHR) small molecule agonists, calcium flux assay in GnRHR-HEK293 cells (AID 1920063); also: nearly all actives have a fitted effect of over 35% in size
# Gonadotropin-releasing hormone receptor (Homo sapiens), sequence (P30968 whole entry, looked up): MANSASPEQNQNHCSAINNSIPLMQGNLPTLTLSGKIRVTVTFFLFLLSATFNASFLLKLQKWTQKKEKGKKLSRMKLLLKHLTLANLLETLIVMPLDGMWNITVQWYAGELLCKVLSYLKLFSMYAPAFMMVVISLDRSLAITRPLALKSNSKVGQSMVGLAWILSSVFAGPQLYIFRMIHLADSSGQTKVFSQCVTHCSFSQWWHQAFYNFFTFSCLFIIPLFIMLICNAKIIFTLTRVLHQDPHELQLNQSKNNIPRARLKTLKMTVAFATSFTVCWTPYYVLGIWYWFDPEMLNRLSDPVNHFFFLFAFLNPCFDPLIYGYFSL
# Method in brief: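 Calcium-dye fluorescence, Ex/Em=480/540, recorded every 1 sec over 3 min after compound addition to GnRHR-HEK293 cells. Cells had been seeded 18 hours earlier and dye-loaded for 1 hour at 37 C. Fifteen concentrations, triplicates.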
# [4] = p53 small molecule agonists, cell-based qHTS assay with human liver microsomes (AID 1963577);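 also: p53 response element beta-lactamase reporter cells with liver microsomes plus NADPH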
# Method in brief: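 With metabolic activation: human liver microsomes (0.5 mg/mL final) plus NADPH (0.5 mg/mL final) added alongside compounds to p53RE-bla cells; 16 h 37 C exposure; beta-lactamase read by LiveBLAzer fluorescence.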
# [5] = p53 small molecule agonists, cell-based qHTS assay with rat liver microsomes (AID 1963578)
# Method in brief: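 Metabolic activation by rat liver microsomes and NADPH, each 0.5 mg/mL final, added right after compounds to p53RE-bla reporter cells (4,000/well, plated 5 h earlier). 16 h at 37 C, then LiveBLAzer substrate for 2 h at room temperature in the dark; fluorescence read-out.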
# [6] = p53 small molecule agonists, cell-based qHTS assay with human liver microsomes: qHTS cell viability counter screen (AID 1963579); also: nearly all actives have a fitted effect of over 45% in size
# Method in brief: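 Metabolic activation used human liver microsomes and NADPH, both 0.5 mg/mL final, over 16 hours at 37 C on p53RE-bla cells (4,000/well). Cytotoxicity measured by CellTiter-Glo luminescence, 30 min at room temperature.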
# [7] = p53 small molecule agonists, cell-based qHTS assay with rat liver microsomes: qHTS cell viability counter screen (AID 1963580); also: nearly all actives have a fitted effect of over 45% in size
# Method in brief: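 Luminescent ATP readout (CellTiter-Glo, 30 min at room temperature) reports viability of p53RE-bla HCT-116 cells after 16 h at 37 C with test compounds under metabolic activation by rat liver microsomes and NADPH at 0.5 mg/mL final each.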
# [8] = p53 small molecule agonists, cell-based qHTS assay: qHTS cell viability counter screen (AID 1963581); also: nearly all actives have a fitted effect of over 45% in size; also: potency is read from the fitted curve at half-maximal effect
# Method in brief: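 Cytotoxicity read-out: ATP-based luminescence (CellTiter-Glo, 30 min RT) measured in the same wells as the p53 reporter assay, HCT-116 p53RE-bla cells, 16 h compound exposure at 37 C.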
# [9] = p53 small molecule agonists, cell-based qHTS assay (AID 1963582; active = well fitted activation curve with a large enough effect in the signal ratio in the repeat runs, not every such curve was filed as active; the % refers to the signal ratio)
# Method in brief: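 Fluorescence intensity read-out of a beta-lactamase reporter under a p53 response element. Cells were exposed to DMSO-dissolved compounds for 16 h at 37 C, then developed with FRET substrate for 2 h at RT.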
# [10] = molecular target: 5-hydroxytryptamine receptor 2A (Homo sapiens) (UniProt P28223); assay: 5-hydroxytryptamine receptor 2A (HTR2A) small molecule antagonists, cell-based qHTS assay (AID 1963586); also: nearly all actives have a fitted effect of over 45% in size
# 5-hydroxytryptamine receptor 2A (Homo sapiens), sequence (P28223 whole entry, looked up): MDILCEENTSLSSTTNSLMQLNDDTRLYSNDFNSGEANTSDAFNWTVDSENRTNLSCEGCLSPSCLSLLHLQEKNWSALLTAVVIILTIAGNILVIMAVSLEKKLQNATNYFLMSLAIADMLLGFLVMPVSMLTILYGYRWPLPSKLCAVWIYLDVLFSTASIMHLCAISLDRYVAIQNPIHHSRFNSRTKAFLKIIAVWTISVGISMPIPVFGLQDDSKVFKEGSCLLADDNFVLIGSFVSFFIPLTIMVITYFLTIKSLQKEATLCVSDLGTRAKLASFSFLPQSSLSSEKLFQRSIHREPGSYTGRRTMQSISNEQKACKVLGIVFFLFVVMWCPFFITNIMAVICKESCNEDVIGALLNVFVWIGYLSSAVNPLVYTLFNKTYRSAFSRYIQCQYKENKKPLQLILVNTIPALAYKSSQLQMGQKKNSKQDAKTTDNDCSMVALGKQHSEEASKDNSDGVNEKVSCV
# Method in brief: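 CHO cells stably expressing human HTR2A were plated for 18 h at 37 C, then loaded with calcium dye for 1 h. Compounds were preincubated 5 min at room temperature before DOI (4 nM solution) was added. Kinetic fluorescence was read for 3 min.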
# [11] = molecular target: 5-hydroxytryptamine receptor 2A (Homo sapiens) (UniProt P28223); assay: 5-hydroxytryptamine receptor 2A (HTR2A) small molecule agonists, cell-based qHTS assay (AID 1963587); also: nearly all actives have a fitted effect of over 30% in size
# Method in brief: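 HTR2A-CHO cells, plated 18 h at 37 C/5% CO2, dye-loaded 1 h at 37 C; compounds in DMSO added by pin tool (agonist mode). Intracellular calcium flux read as kinetic fluorescence on FDSS over 2 min at 1 s intervals.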
# [12] = molecular target: Muscarinic acetylcholine receptor M1 (Homo sapiens) (UniProt P11229); assay: Cholinergic receptor muscarinic 1 (CHRM1) small molecule antagonists, cell-based qHTS assay (AID 1963588); also: nearly all actives have a fitted effect of over 40% in size; also: potency is read from the fitted curve at half-maximal effect
# Muscarinic acetylcholine receptor M1 (Homo sapiens), sequence (P11229 whole entry, looked up): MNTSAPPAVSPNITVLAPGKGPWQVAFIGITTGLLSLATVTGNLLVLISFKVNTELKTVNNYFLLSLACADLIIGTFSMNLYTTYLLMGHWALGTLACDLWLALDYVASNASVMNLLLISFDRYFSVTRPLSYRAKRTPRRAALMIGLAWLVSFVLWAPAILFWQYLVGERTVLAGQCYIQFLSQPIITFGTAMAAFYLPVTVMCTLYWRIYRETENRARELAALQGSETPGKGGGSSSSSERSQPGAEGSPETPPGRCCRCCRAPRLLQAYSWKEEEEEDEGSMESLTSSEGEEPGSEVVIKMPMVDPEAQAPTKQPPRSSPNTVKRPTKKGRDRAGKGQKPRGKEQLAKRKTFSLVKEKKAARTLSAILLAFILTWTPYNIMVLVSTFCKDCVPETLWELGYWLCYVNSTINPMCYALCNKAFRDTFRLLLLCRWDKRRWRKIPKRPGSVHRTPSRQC
# Method in brief: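 Compounds were tested at 15 concentrations in three independent runs. Dye-loaded CHRM1-CHO cells were exposed 5 min at room temperature before stimulation by acetylcholine added at 50nM. Intracellular calcium was read kinetically on FDSS for 3 min.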
# [13] = molecular target: Muscarinic acetylcholine receptor M1 (Homo sapiens) (UniProt P11229); assay: Cholinergic receptor muscarinic 1 (CHRM1) small molecule agonists, cell-based qHTS assay (AID 1963589); also: nearly all actives have a fitted effect of over 35% in size
# Method in brief: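 Calcium flux read-out: kinetic fluorescence at 1 sec intervals after pin-tool compound addition to dye-loaded CHRM1-CHO cells (human M1). Agonist mode; 15 concentrations tested in triplicate independent runs.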
# [14] = cAMP Responsive Elements (CRE) small molecule agonists, cell-based qHTS assay (AID 1963590)
# Method in brief: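 Beta-lactamase reporter readout: LiveBLAzer B/G FRET substrate, 2 h at room temperature, added after 3 h compound treatment of CRE-bla HEK 293T cells at 37 C/5% CO2.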
# [15] = cAMP Responsive Elements (CRE) small molecule antagonists, cell-based qHTS assay (AID 1963591; active = well fitted inhibition curve with a large enough effect in the signal ratio in the repeat runs, not every such curve was filed as active; the % refers to the signal ratio)
# Method in brief: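 HEK293T CRE-bla; 18 h preincubation; compound pin-transfer; NKH477 0.25 uM final, 3 h, 37 C; LiveBLAzer FRET substrate 2 h RT.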
# [16] = molecular target: Beta-2 adrenergic receptor (Homo sapiens) (UniProt P07550); assay: Adrenergic beta2 receptor (ADRB2) small molecule antagonists, cell-based qHTS assay (AID 1963592); also: series mostly up to about 92 µM; nearly all actives have a fitted effect of over 50% in size
# Beta-2 adrenergic receptor (Homo sapiens), sequence (P07550 whole entry, looked up): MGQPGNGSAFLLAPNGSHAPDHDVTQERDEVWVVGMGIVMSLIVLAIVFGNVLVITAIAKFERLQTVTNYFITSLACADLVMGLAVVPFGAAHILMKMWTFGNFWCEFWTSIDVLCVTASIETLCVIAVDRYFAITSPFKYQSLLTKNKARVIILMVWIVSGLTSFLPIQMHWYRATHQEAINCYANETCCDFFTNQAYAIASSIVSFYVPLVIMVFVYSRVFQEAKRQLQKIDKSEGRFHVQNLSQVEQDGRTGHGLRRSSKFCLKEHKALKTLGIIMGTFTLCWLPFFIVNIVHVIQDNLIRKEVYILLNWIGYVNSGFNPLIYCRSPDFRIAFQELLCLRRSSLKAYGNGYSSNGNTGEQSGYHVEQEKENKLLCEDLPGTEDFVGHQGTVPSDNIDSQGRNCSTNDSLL
# Method in brief: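 Assay format: CHO-ADRB2 cells, 18-20hr seeding at 37C/5% CO2, then compound plus 1nM isoproterenol agonist mix for 0.5hr RT. Homogeneous time-resolved fluorescence cAMP detection after 1hr, expressed as 665/615 nm ratio.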
# [17] = molecular target: D(2) dopamine receptor (Homo sapiens) (UniProt P14416); assay: Dopamine D2 receptor (DRD2) small molecule agonists, cell-based qHTS assay (AID 1963594); also: nearly all actives have a fitted effect of over 35% in size
# D(2) dopamine receptor (Homo sapiens), sequence (P14416 whole entry, looked up): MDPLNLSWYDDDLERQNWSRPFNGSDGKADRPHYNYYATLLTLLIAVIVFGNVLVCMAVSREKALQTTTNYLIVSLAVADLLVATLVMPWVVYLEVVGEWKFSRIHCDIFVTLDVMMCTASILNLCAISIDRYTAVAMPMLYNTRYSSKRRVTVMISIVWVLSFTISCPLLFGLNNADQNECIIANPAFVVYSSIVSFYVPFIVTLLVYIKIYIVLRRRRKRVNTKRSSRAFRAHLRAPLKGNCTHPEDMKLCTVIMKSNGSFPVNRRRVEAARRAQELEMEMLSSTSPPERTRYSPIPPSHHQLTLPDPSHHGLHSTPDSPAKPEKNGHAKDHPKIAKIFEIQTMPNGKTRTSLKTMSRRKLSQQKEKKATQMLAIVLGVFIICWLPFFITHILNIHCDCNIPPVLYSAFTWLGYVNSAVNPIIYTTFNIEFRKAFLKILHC
# Method in brief: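 HEK293 cells stably expressing DRD2 were cultured 24 h at 37 C, then given Ro20-1724 (0.1 mM final) and compounds for 10 min at room temperature. NKH477 (200nM) was then added for 30 min. cAMP was read by HTRF.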
# [18] = molecular target: D(2) dopamine receptor (Homo sapiens) (UniProt P14416); assay: Dopamine D2 receptor (DRD2) small molecule antagonists, cell-based qHTS assay (AID 1963595; active = well fitted inhibition curve with a large enough effect in the signal ratio in the repeat runs, with a control signal flat; the % refers to the signal ratio)
# Method in brief: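 Antagonist mode in DRD2-HEK293 cells: after compound addition with 0.1 mM Ro20-1724, cells received quinpirole (12 nM) and NKH477 (200 nM) for 30 min at room temperature; HTRF cAMP read after 1 h detection.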
# [19] = molecular target: Beta-2 adrenergic receptor (Homo sapiens) (UniProt P07550); assay: Adrenergic beta2 receptor (ADRB2) small molecule agonists, cell-based qHTS assay (AID 1963593);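 also: CHO cells stably overexpressing human ADRB2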
# Method in brief: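 CHO cells stably over-expressing ADRB2 were plated overnight at 37C, then dosed with compounds plus a stimulation mix containing 100uM IBMX and 25uM Ro-20-1724 for 0.5hr at room temperature. cAMP was measured by HTRF competition, 1hr.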
Compound,Potency [1],Potency [2],Potency [3],Potency [4],Potency [5],Potency [6],Potency [7],Potency [8],Potency [9],Potency [10],Potency [11],Potency [12],Potency [13],Potency [14],Potency [15],Potency [16],Potency [17],Potency [18],Potency [19]
S=C=S,inactive,inactive,inactive,inactive,inactive,inactive,inactive,inactive,inactive,inactive,inactive,inactive,inactive,inactive,inactive,inactive,inactive,inactive,–
BrCCBr,inactive,inactive,inactive,inactive,inactive,inactive,inactive,inactive,inactive,inactive,inactive,inactive,inactive,inactive,inactive,inactive,inactive,inactive,inactive
CC(=[OH+])/C=C(/C)[O-].CC(=[OH+])/C=C(\C)[O-].CC(=[OH+])/C=C(\C)[O-].[Al],inactive,inactive,inactive,inactive,inactive,inactive,inactive,inactive,inactive,inactive,inactive,inactive,–,inactive,inactive,inactive,inactive,inactive,–
ClCC(Br)CBr (stereo not drawn),inactive,inactive,inactive,inactive,inactive,inactive,inactive,inactive,inactive,inactive,inactive,inactive,inactive,inactive,inactive,inactive,inactive,inactive,–
O=C1C=CC(=O)C=C1,inactive,inactive,inactive,inactive,inactive,inactive,inactive,inactive,inactive,inactive,inactive,inactive,inactive,inactive,inactive,inactive,inactive,inactive,inactive
O=C(O)C(F)(F)C(F)(F)C(F)(F)C(F)(F)C(F)(F)C(F)(F)C(F)(F)C(F)(F)F,inactive,inactive,inactive,inactive,inactive,inactive,inactive,inactive,inactive,inactive,inactive,4.21 µM (active),inactive,inactive,inactive,–,–,inactive,inactive
Clc1ccc(C(Cl)(Cl)Cl)cn1,inactive,inactive,inactive,inactive,inactive,inactive,inactive,inactive,inactive,inactive,inactive,–,inactive,–,inactive,–,inactive,inactive,inactive
CC(C)[N+](C)(CCC(C(N)=O)(c1ccccc1)c1ccccc1)C(C)C,inactive,inactive,inactive,inactive,inactive,inactive,inactive,inactive,inactive,inactive,inactive,0.0023 µM (active),inactive,inactive,inactive,–,inactive,inactive,inactive
O=c1oc2ccccc2c(O)c1C(CC(O)c1ccc(-c2ccc(Br)cc2)cc1)c1ccccc1 (stereo not drawn),inactive,inactive,inactive,inactive,inactive,inactive,–,19.3 µM (active),–,–,inactive,25.1 µM (active),inactive,–,–,–,inactive,inactive,inactive
OCCSCSCCO,inactive,inactive,inactive,inactive,inactive,inactive,inactive,inactive,inactive,inactive,inactive,inactive,inactive,inactive,inactive,inactive,inactive,inactive,–
Clc1nc(Cl)nc(Cl)n1,inactive,inactive,inactive,inactive,–,inactive,inactive,inactive,inactive,inactive,inactive,inactive,inactive,inactive,inactive,inactive,inactive,inactive,–
CCOP(=O)(OCC)OP(=O)(OCC)OCC,inactive,inactive,inactive,inactive,inactive,inactive,inactive,inactive,inactive,–,inactive,inactive,inactive,inactive,inactive,inactive,–,inactive,inactive
CCC(C)c1cc([N+](=O)[O-])cc([N+](=O)[O-])c1O (stereo not drawn),inactive and 17.2 µM (active),inactive,inactive,inactive,inactive,inactive,inactive,–,inactive,inactive,inactive,–,inactive,inactive,inactive,inactive,inactive,inactive,–
O=C(NCNC(=O)NC1C(=O)NC(=O)N1CO)NC1C(=O)NC(=O)N1CO (stereo not drawn),inactive,inactive,inactive,inactive,inactive,inactive,inactive,inactive,inactive,–,–,inactive,inactive,inactive,inactive,inactive,–,inactive,–
O=c1ccc(=O)[nH][nH]1,inactive,inactive,inactive,inactive,–,inactive,inactive,inactive,inactive,inactive,–,inactive,inactive,inactive,inactive,inactive,inactive,inactive,inactive
C(=NC1CCCCC1)=NC1CCCCC1,54.8 µM (active),30.6 µM (active),inactive,–,inactive,inactive,inactive,inactive,inactive,inactive,inactive,inactive,inactive,inactive,inactive,inactive,inactive,inactive,inactive

# From PubChem BioAssay (Tox21)
